Measurements from the supplement of paper PMC11732987, “Enantioselective OTUD7B fragment discovery through chemoproteomics screening and high-throughput optimisation” (Communications Chemistry, 2025).

Experiments:
Experiment in all cases: log2 ratio of Biotin-Ahx-Ub-VS probe labelling (fragment/DMSO); higher = less target engagement (more negative = stronger competition), active = hit call of the paper (q ≤ 0.05, log2 ratio ≤ -1)
Settings in all cases: compound concentration: 200 uM; treatment time: 3 h
USP34 = USP34 (UniProt Q70CQ2)
In short: (§1)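 Average log2 ratios of fragment over vehicle were obtained by unpaired t-test from global-median-normalised Spectronaut label-free quantities. Proteins with ≥2 unique peptides were included. HEK293T lysate (495 µg per sample) was treated in triplicate with fragment at 200 µM or vehicle for 3 h, then with Biotin-Ahx-Ub-VS at 0.5 µM final for 1 h, and labelled DUBs were NeutrAvidin-enriched and run by diaPASEF LC-MS/MS.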

USP36 = biological target: T1, USP36 (UniProt Q9P275)
T1 sequence (whole entry): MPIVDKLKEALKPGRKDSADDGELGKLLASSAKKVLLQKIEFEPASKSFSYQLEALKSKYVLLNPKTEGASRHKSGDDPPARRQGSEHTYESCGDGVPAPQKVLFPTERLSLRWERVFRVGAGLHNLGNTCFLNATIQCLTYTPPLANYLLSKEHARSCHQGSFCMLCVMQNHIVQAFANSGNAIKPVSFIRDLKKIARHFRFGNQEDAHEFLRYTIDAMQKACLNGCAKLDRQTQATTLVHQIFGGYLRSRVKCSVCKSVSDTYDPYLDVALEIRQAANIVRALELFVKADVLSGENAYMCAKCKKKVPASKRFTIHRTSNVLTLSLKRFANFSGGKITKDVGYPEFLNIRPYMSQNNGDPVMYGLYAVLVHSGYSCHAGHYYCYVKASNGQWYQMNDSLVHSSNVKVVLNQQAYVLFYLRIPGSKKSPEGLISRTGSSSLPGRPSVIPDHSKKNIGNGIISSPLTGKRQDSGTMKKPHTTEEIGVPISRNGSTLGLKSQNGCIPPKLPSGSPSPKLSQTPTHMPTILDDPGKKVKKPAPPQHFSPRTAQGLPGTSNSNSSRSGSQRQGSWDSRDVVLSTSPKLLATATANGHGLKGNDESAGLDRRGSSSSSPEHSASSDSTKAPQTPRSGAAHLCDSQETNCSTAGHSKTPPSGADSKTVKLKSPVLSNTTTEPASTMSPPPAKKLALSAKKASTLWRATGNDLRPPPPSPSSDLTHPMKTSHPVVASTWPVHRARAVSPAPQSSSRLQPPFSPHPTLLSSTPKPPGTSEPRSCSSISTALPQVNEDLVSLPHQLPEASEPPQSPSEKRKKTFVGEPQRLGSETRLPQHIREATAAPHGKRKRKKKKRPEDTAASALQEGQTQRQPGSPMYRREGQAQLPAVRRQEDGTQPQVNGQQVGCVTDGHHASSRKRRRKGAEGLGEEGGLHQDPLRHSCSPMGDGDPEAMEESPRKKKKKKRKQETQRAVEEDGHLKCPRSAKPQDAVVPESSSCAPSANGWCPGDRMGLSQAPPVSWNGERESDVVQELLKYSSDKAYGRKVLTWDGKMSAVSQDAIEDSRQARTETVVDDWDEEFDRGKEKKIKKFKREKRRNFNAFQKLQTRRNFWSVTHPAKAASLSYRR
In short: as §1

USP38 = biological target: T2, USP38 (UniProt Q8NB14)
T2 sequence (whole entry): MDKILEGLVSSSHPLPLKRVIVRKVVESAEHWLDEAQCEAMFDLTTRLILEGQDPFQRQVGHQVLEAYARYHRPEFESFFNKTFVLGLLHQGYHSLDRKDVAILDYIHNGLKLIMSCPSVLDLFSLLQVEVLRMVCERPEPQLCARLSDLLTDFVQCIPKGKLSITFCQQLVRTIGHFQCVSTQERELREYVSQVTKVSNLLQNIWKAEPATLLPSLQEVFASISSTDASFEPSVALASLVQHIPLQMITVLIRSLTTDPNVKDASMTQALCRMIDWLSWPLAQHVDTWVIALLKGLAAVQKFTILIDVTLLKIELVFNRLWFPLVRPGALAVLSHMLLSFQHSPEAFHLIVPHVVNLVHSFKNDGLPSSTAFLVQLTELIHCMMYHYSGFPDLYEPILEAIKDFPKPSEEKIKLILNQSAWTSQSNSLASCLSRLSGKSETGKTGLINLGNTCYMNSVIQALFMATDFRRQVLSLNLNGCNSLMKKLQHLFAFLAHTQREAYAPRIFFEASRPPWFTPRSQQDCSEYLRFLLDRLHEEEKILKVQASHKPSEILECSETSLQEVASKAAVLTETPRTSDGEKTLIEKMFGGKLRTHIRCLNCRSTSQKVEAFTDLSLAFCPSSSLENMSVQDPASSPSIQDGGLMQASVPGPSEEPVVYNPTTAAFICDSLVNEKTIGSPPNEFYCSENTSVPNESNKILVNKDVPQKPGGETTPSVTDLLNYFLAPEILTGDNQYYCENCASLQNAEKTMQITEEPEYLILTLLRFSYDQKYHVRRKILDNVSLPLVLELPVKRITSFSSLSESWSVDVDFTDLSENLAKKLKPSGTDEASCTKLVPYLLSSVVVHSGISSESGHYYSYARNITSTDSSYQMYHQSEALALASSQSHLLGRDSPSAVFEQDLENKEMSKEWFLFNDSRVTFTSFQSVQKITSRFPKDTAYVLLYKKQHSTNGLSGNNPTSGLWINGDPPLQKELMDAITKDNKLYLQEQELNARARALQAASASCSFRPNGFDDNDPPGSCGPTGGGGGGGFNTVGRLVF
In short: as §1

USP39 = biological target: T3, USP39 (UniProt Q53GS9)
T3 sequence (whole entry): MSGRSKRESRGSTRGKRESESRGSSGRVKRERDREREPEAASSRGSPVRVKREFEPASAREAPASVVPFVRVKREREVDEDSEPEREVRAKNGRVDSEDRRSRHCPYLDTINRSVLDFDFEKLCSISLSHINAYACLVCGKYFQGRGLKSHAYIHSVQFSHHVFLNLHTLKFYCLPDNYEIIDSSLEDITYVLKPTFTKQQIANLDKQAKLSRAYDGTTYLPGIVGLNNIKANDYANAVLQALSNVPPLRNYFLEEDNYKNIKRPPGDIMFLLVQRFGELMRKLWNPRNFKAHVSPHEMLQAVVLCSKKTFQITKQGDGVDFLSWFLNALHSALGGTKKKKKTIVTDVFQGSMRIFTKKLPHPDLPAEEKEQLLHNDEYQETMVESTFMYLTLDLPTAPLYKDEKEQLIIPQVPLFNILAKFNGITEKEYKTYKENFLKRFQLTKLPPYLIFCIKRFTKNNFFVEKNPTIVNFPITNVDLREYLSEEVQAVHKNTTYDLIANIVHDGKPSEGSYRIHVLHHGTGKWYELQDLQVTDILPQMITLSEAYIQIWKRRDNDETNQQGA
In short: as §1

USP4 = biological target: T4, USP4 (UniProt Q13107)
T4 sequence (whole entry): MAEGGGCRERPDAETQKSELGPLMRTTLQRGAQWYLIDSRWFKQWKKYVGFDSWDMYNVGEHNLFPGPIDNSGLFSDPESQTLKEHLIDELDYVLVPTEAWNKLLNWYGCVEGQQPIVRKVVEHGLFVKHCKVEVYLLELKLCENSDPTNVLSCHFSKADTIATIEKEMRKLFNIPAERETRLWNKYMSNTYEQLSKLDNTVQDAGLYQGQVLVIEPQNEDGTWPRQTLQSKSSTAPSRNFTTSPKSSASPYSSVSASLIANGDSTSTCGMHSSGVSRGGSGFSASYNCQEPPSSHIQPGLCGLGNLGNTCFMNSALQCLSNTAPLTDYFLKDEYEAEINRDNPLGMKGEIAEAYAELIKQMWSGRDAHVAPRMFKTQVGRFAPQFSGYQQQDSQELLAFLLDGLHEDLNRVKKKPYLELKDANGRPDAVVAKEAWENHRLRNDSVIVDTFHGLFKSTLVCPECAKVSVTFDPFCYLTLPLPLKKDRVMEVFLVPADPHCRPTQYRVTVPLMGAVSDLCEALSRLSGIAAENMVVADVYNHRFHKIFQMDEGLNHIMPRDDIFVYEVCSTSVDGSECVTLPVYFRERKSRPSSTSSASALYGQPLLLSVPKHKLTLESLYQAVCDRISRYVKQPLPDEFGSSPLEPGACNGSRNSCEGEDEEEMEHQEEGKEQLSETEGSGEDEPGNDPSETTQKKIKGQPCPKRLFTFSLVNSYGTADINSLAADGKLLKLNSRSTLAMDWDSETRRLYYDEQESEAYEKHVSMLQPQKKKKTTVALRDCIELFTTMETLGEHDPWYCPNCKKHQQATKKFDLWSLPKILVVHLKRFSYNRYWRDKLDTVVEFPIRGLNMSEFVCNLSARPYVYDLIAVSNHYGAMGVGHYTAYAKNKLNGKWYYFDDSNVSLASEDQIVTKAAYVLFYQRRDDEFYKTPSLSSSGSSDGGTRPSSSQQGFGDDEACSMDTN
In short: as §1

Measured: log2 ratio of Biotin-Ahx-Ub-VS probe labelling

USP34, sequence (Q70CQ2 whole entry, the tested form may be a part): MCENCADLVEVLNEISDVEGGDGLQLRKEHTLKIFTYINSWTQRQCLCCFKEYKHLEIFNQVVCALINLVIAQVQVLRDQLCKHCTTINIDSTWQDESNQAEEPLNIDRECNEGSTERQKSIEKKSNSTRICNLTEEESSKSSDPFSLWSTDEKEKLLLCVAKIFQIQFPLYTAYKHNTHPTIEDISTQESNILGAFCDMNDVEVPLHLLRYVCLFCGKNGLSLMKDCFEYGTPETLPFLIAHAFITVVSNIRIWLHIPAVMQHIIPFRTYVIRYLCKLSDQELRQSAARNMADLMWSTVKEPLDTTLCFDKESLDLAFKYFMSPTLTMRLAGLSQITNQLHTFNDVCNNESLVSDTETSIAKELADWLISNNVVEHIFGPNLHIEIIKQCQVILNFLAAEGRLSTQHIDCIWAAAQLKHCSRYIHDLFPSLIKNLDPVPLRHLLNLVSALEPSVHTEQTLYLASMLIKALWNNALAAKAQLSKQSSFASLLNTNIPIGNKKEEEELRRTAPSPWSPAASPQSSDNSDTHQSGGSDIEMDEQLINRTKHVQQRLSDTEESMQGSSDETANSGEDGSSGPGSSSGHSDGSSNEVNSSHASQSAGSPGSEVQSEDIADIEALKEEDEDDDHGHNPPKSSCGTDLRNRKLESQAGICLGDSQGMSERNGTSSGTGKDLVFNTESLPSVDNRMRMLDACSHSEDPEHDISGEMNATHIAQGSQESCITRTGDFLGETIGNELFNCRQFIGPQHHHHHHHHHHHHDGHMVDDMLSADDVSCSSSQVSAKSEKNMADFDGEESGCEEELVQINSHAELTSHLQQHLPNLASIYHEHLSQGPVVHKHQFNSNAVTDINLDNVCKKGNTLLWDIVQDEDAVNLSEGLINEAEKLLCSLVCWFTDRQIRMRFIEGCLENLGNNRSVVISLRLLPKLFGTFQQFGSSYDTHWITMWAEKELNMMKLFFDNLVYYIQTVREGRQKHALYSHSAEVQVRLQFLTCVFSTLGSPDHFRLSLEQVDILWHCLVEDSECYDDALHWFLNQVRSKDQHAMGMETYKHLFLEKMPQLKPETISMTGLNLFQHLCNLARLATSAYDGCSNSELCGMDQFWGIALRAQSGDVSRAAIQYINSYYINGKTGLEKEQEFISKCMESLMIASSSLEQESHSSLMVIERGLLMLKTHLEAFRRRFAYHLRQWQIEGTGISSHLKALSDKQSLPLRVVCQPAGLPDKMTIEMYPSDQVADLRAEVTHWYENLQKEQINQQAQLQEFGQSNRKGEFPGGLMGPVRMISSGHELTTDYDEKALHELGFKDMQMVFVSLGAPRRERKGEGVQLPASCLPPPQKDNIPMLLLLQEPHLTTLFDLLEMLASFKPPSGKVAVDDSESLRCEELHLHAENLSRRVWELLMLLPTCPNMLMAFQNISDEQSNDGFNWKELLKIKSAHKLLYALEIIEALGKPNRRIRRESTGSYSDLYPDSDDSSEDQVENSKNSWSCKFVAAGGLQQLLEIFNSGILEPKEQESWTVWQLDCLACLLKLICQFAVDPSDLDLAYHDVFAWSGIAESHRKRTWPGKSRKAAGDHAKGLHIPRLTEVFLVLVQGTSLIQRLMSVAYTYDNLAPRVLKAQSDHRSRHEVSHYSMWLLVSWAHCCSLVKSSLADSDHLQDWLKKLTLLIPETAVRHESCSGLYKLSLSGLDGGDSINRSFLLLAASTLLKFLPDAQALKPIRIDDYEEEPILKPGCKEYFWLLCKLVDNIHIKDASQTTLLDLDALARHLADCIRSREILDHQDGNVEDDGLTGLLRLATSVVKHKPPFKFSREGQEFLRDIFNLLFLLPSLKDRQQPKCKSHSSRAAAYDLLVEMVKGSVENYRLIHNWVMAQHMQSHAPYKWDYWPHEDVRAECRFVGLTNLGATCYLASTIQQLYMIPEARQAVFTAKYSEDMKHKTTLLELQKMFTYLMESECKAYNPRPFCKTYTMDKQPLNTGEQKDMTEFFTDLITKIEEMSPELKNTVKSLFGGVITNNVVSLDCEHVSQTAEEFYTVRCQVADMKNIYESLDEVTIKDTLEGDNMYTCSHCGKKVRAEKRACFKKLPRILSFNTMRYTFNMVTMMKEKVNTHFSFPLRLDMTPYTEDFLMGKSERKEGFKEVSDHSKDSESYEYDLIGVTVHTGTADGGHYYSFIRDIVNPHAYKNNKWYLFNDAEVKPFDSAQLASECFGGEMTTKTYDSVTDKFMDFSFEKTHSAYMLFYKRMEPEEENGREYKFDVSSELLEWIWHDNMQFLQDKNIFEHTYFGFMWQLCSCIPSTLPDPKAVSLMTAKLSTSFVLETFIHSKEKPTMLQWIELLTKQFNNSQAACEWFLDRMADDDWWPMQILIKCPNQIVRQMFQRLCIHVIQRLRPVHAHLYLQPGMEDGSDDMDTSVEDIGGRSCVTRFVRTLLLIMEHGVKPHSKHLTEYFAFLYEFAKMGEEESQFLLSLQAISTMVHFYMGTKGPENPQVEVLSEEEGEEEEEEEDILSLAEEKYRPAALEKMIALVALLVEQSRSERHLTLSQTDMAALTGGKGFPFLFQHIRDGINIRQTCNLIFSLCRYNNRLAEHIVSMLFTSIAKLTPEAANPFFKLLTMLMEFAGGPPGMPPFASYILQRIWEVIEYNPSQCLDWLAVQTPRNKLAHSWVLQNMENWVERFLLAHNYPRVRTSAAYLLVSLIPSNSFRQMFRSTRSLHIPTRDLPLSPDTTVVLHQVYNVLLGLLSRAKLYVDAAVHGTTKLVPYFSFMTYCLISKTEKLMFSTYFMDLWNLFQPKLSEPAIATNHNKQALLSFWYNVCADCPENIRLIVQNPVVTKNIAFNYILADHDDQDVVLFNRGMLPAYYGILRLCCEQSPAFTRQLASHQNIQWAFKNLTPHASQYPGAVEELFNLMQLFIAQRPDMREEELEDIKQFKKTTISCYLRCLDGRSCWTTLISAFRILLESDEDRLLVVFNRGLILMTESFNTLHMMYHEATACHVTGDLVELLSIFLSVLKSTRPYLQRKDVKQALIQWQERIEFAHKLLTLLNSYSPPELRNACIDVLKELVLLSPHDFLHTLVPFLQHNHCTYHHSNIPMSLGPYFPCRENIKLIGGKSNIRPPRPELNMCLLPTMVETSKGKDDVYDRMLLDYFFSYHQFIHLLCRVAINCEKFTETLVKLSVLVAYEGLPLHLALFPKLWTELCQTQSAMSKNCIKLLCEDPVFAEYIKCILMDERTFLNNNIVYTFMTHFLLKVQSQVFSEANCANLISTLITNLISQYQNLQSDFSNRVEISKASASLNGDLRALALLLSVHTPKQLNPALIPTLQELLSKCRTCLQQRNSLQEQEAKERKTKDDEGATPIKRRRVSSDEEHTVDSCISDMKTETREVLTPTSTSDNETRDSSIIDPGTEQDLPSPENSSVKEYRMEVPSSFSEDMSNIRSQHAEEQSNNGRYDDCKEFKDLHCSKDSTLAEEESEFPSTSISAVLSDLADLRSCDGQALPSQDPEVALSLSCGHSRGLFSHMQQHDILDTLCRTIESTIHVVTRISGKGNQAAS

Cc1nc(CN2CCN(C(=O)CCl)CC2)cs1
inactive: USP34 0.0453 | USP36 -0.0366 | USP38 -0.217 | USP39 -0.381 | USP4 -0.261
